Measured values reported in article PMC10812921, “Transcriptional Coactivator BOB1 (OBF1, OCA-B) Modulates the Specificity of DNA Recognition by the POU-Domain Factors OCT1 and OCT2 in a Monomeric Configuration”.

Legend:
POU1 (OCT1 POU domain) = POU1 (OCT1 POU domain) (human, UniProt P14859 260-458); test: EMSA-SELEX-seq; no BOB1; 20 mM Tris-HCl pH 7.6, 140 mM NaCl, 10% glycerol, 0.5 mM EDTA, 0.05% Triton X-100, 0.1 mg/mL BSA, 0.1 mg/mL poly(dI-dC), 5 mM DTT, room temperature, 20 min; high values mean tight binding; conditions: protein: recombinant; dsDNA, one strand shown
Summary of the method: (§1)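 Binding preference is reported as the percentage of sequenced 8-mers that match a motif pattern. Tagged POU-domain proteins were made in E. coli BL21, purified under denaturing conditions and renatured. A 30 ng portion was combined with 300 ng of a PCR-amplified double-stranded random 35-nt library, with or without 28 ng coactivator protein, in 20 μL Tris–HCl pH 7.6 binding buffer for 20 min at RT. Complex bands were excised from native 6% PAGE, eluted and PCR-amplified over four rounds before Illumina sequencing.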

POU2 (OCT2 POU domain) = target: T1, POU2 (OCT2 POU domain) (human, UniProt P09086 175-386); test: as above; conditions: protein: recombinant; dsDNA, one strand shown
T1 sequence: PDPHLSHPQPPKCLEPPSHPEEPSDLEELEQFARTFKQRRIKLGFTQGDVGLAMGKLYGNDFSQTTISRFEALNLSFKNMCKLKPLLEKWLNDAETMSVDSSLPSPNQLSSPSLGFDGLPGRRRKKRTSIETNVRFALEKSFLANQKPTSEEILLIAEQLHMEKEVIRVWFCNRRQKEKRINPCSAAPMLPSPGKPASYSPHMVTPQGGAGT
Summary of the method: as §1

[1] = target: POU1 (OCT1 POU domain);BOB1 (OBF1, OCA-B) (human;human, UniProt P14859;Q16633 260-458;1-256, |); test: EMSA-SELEX-seq; with BOB1 (ternary complex band); 20 mM Tris-HCl pH 7.6, 140 mM NaCl, 10% glycerol, 0.5 mM EDTA, 0.05% Triton X-100, 0.1 mg/mL BSA, 0.1 mg/mL poly(dI-dC), 5 mM DTT, room temperature, 20 min; high values mean tight binding; conditions: protein: recombinant;recombinant; copies: 1;1; dsDNA, one strand shown
Summary of the method: as §1

[2] = target: T2, POU2 (OCT2 POU domain);BOB1 (OBF1, OCA-B) (human;human, UniProt P09086;Q16633 175-386;1-256, |); test: as above; conditions: protein: recombinant;recombinant; copies: 1;1; dsDNA, one strand shown
T2 sequence 1: T1 sequence
T2 sequence 2: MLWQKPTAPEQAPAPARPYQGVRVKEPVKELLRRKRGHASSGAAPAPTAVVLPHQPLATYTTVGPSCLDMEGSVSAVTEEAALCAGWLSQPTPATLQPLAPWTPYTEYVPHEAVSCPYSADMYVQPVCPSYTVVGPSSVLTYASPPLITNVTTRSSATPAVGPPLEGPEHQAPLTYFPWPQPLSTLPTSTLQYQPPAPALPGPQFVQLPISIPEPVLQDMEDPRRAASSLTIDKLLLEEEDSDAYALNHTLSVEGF
Summary of the method: as §1

Sequence of POU1 (OCT1 POU domain) (P14859 260-458): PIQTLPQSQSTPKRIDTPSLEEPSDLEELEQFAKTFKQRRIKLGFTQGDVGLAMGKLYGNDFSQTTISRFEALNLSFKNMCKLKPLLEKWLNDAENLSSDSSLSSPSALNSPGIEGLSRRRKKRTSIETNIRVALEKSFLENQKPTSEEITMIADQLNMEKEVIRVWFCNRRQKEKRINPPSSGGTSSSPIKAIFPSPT

Sequence: AATATAAC
- binding signal (POU1 (OCT1 POU domain)): 0.05 % of ANNNNAAN 8-mers
- binding signal (POU2 (OCT2 POU domain)): 0.0817 % of ANNNNAAN 8-mers
- binding signal [1]: 0.0589 % of ANNNNAAN 8-mers
- binding signal [2]: 0.0578 % of ANNNNAAN 8-mers

Sequence: ATCACAAC
- binding signal (POU1 (OCT1 POU domain)): 0.0194 % of ANNNNAAN 8-mers
- binding signal (POU2 (OCT2 POU domain)): 0.0242 % of ANNNNAAN 8-mers
- binding signal [1]: 0.0222 % of ANNNNAAN 8-mers
- binding signal [2]: 0.0165 % of ANNNNAAN 8-mers

Sequence: AGAACAAC
- binding signal (POU1 (OCT1 POU domain)): 0.0153 % of ANNNNAAN 8-mers
- binding signal (POU2 (OCT2 POU domain)): 0.0132 % of ANNNNAAN 8-mers
- binding signal [1]: 0.0125 % of ANNNNAAN 8-mers
- binding signal [2]: 0.0239 % of ANNNNAAN 8-mers

Sequence: ATTGCAAA
- binding signal (POU1 (OCT1 POU domain)): 0.202 % of ANNNNAAN 8-mers
- binding signal (POU2 (OCT2 POU domain)): 0.167 % of ANNNNAAN 8-mers
- binding signal [1]: 0.322 % of ANNNNAAN 8-mers
- binding signal [2]: 0.324 % of ANNNNAAN 8-mers

Sequence: AGCTGAAC
- binding signal (POU1 (OCT1 POU domain)): 0.0156 % of ANNNNAAN 8-mers
- binding signal (POU2 (OCT2 POU domain)): 0.0196 % of ANNNNAAN 8-mers
- binding signal [1]: 0.0176 % of ANNNNAAN 8-mers
- binding signal [2]: 0.019 % of ANNNNAAN 8-mers

Sequence: AAGCGAAT
- binding signal (POU1 (OCT1 POU domain)): 0.0538 % of ANNNNAAN 8-mers
- binding signal (POU2 (OCT2 POU domain)): 0.0541 % of ANNNNAAN 8-mers
- binding signal [1]: 0.0531 % of ANNNNAAN 8-mers
- binding signal [2]: 0.0429 % of ANNNNAAN 8-mers

Sequence: AATGAAAA
- binding signal (POU1 (OCT1 POU domain)): 0.164 % of ANNNNAAN 8-mers
- binding signal (POU2 (OCT2 POU domain)): 0.152 % of ANNNNAAN 8-mers
- binding signal [1]: 0.202 % of ANNNNAAN 8-mers
- binding signal [2]: 0.114 % of ANNNNAAN 8-mers

Sequence: AGGGGAAA
- binding signal (POU1 (OCT1 POU domain)): 0.101 % of ANNNNAAN 8-mers
- binding signal (POU2 (OCT2 POU domain)): 0.0794 % of ANNNNAAN 8-mers
- binding signal [1]: 0.109 % of ANNNNAAN 8-mers
- binding signal [2]: 0.0826 % of ANNNNAAN 8-mers

Sequence: AGAAAAAG
- binding signal (POU1 (OCT1 POU domain)): 0.0534 % of ANNNNAAN 8-mers
- binding signal (POU2 (OCT2 POU domain)): 0.0581 % of ANNNNAAN 8-mers
- binding signal [1]: 0.0468 % of ANNNNAAN 8-mers
- binding signal [2]: 0.0421 % of ANNNNAAN 8-mers

Sequence: AGTATAAT
- binding signal (POU1 (OCT1 POU domain)): 0.192 % of ANNNNAAN 8-mers
- binding signal (POU2 (OCT2 POU domain)): 0.289 % of ANNNNAAN 8-mers
- binding signal [1]: 0.0866 % of ANNNNAAN 8-mers
- binding signal [2]: 0.121 % of ANNNNAAN 8-mers

Sequence: AAAGAAAA
- binding signal (POU1 (OCT1 POU domain)): 0.0988 % of ANNNNAAN 8-mers
- binding signal (POU2 (OCT2 POU domain)): 0.0892 % of ANNNNAAN 8-mers
- binding signal [1]: 0.132 % of ANNNNAAN 8-mers
- binding signal [2]: 0.0693 % of ANNNNAAN 8-mers

Sequence: ACTTTAAG
- binding signal (POU1 (OCT1 POU domain)): 0.0336 % of ANNNNAAN 8-mers
- binding signal (POU2 (OCT2 POU domain)): 0.0299 % of ANNNNAAN 8-mers
- binding signal [1]: 0.0332 % of ANNNNAAN 8-mers
- binding signal [2]: 0.0322 % of ANNNNAAN 8-mers

Sequence: ATAGAAAG
- binding signal (POU1 (OCT1 POU domain)): 0.0461 % of ANNNNAAN 8-mers
- binding signal (POU2 (OCT2 POU domain)): 0.0598 % of ANNNNAAN 8-mers
- binding signal [1]: 0.0546 % of ANNNNAAN 8-mers
- binding signal [2]: 0.0487 % of ANNNNAAN 8-mers

Sequence: AGCCAAAC
- binding signal (POU1 (OCT1 POU domain)): 0.0194 % of ANNNNAAN 8-mers
- binding signal (POU2 (OCT2 POU domain)): 0.0196 % of ANNNNAAN 8-mers
- binding signal [1]: 0.0261 % of ANNNNAAN 8-mers
- binding signal [2]: 0.0182 % of ANNNNAAN 8-mers

Sequence: AAGGTAAC
- binding signal (POU1 (OCT1 POU domain)): 0.0313 % of ANNNNAAN 8-mers
- binding signal (POU2 (OCT2 POU domain)): 0.0293 % of ANNNNAAN 8-mers
- binding signal [1]: 0.0234 % of ANNNNAAN 8-mers
- binding signal [2]: 0.0322 % of ANNNNAAN 8-mers

Sequence: AGGGAAAA
- binding signal (POU1 (OCT1 POU domain)): 0.205 % of ANNNNAAN 8-mers
- binding signal (POU2 (OCT2 POU domain)): 0.119 % of ANNNNAAN 8-mers
- binding signal [1]: 0.28 % of ANNNNAAN 8-mers
- binding signal [2]: 0.119 % of ANNNNAAN 8-mers

Sequence: ACACTAAC
- binding signal (POU1 (OCT1 POU domain)): 0.0137 % of ANNNNAAN 8-mers
- binding signal (POU2 (OCT2 POU domain)): 0.0132 % of ANNNNAAN 8-mers
- binding signal [1]: 0.0117 % of ANNNNAAN 8-mers
- binding signal [2]: 0.014 % of ANNNNAAN 8-mers

Sequence: AGGAGAAG
- binding signal (POU1 (OCT1 POU domain)): 0.045 % of ANNNNAAN 8-mers
- binding signal (POU2 (OCT2 POU domain)): 0.0472 % of ANNNNAAN 8-mers
- binding signal [1]: 0.0507 % of ANNNNAAN 8-mers
- binding signal [2]: 0.0438 % of ANNNNAAN 8-mers

Sequence: AGGGGAAG
- binding signal (POU1 (OCT1 POU domain)): 0.0557 % of ANNNNAAN 8-mers
- binding signal (POU2 (OCT2 POU domain)): 0.0673 % of ANNNNAAN 8-mers
- binding signal [1]: 0.0507 % of ANNNNAAN 8-mers
- binding signal [2]: 0.057 % of ANNNNAAN 8-mers

Sequence: ATAGAAAC
- binding signal (POU1 (OCT1 POU domain)): 0.0328 % of ANNNNAAN 8-mers
- binding signal (POU2 (OCT2 POU domain)): 0.0455 % of ANNNNAAN 8-mers
- binding signal [1]: 0.0339 % of ANNNNAAN 8-mers
- binding signal [2]: 0.0355 % of ANNNNAAN 8-mers

Sequence: ATGGGAAA
- binding signal (POU1 (OCT1 POU domain)): 0.098 % of ANNNNAAN 8-mers
- binding signal (POU2 (OCT2 POU domain)): 0.1 % of ANNNNAAN 8-mers
- binding signal [1]: 0.118 % of ANNNNAAN 8-mers
- binding signal [2]: 0.0784 % of ANNNNAAN 8-mers

Sequence: ACTTAAAG
- binding signal (POU1 (OCT1 POU domain)): 0.0328 % of ANNNNAAN 8-mers
- binding signal (POU2 (OCT2 POU domain)): 0.0437 % of ANNNNAAN 8-mers
- binding signal [1]: 0.0328 % of ANNNNAAN 8-mers
- binding signal [2]: 0.0462 % of ANNNNAAN 8-mers

Sequence: AAAATAAC
- binding signal (POU1 (OCT1 POU domain)): 0.0782 % of ANNNNAAN 8-mers
- binding signal (POU2 (OCT2 POU domain)): 0.0696 % of ANNNNAAN 8-mers
- binding signal [1]: 0.0816 % of ANNNNAAN 8-mers
- binding signal [2]: 0.0735 % of ANNNNAAN 8-mers

Sequence: AGAAGAAC
- binding signal (POU1 (OCT1 POU domain)): 0.0191 % of ANNNNAAN 8-mers
- binding signal (POU2 (OCT2 POU domain)): 0.0288 % of ANNNNAAN 8-mers
- binding signal [1]: 0.0176 % of ANNNNAAN 8-mers
- binding signal [2]: 0.0256 % of ANNNNAAN 8-mers

Sequence: ACGAAAAA
- binding signal (POU1 (OCT1 POU domain)): 0.0431 % of ANNNNAAN 8-mers
- binding signal (POU2 (OCT2 POU domain)): 0.0409 % of ANNNNAAN 8-mers
- binding signal [1]: 0.0578 % of ANNNNAAN 8-mers
- binding signal [2]: 0.0355 % of ANNNNAAN 8-mers

Sequence: AATTTAAC
- binding signal (POU1 (OCT1 POU domain)): 0.17 % of ANNNNAAN 8-mers
- binding signal (POU2 (OCT2 POU domain)): 0.147 % of ANNNNAAN 8-mers
- binding signal [1]: 0.117 % of ANNNNAAN 8-mers
- binding signal [2]: 0.0982 % of ANNNNAAN 8-mers

Sequence: ACTGTAAC
- binding signal (POU1 (OCT1 POU domain)): 0.0175 % of ANNNNAAN 8-mers
- binding signal (POU2 (OCT2 POU domain)): 0.0224 % of ANNNNAAN 8-mers
- binding signal [1]: 0.0203 % of ANNNNAAN 8-mers
- binding signal [2]: 0.0165 % of ANNNNAAN 8-mers

Sequence: ATTCCAAA
- binding signal (POU1 (OCT1 POU domain)): 0.0481 % of ANNNNAAN 8-mers
- binding signal (POU2 (OCT2 POU domain)): 0.0564 % of ANNNNAAN 8-mers
- binding signal [1]: 0.041 % of ANNNNAAN 8-mers
- binding signal [2]: 0.0578 % of ANNNNAAN 8-mers

Sequence: AAGATAAG
- binding signal (POU1 (OCT1 POU domain)): 0.045 % of ANNNNAAN 8-mers
- binding signal (POU2 (OCT2 POU domain)): 0.0593 % of ANNNNAAN 8-mers
- binding signal [1]: 0.046 % of ANNNNAAN 8-mers
- binding signal [2]: 0.0429 % of ANNNNAAN 8-mers

Sequence: ATTAAAAC
- binding signal (POU1 (OCT1 POU domain)): 0.108 % of ANNNNAAN 8-mers
- binding signal (POU2 (OCT2 POU domain)): 0.122 % of ANNNNAAN 8-mers
- binding signal [1]: 0.0757 % of ANNNNAAN 8-mers
- binding signal [2]: 0.0718 % of ANNNNAAN 8-mers
